In assay [1] the target is Cytochrome P450 1A2 (Homo sapiens) (UniProt P05177). The assay can be described thus: p450-cyp1a2 (AID 410; calls by dose curve; further: potency means the concentration at half of the fitted maximal effect;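 on activity change, negative = inhibition: -100% = full effect of reference inhibitor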). The gist of the method:
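Luminescent readout of luciferin formed from Luciferin-ME by human CYP1A2; data normalized against complete inhibition by 57 uM furafylline. Enzyme 20nM, substrate 100uM at Km, 100mM KPO4 buffer, 60 min reaction at room temperature.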

Assay [2] has as its target Glucocorticoid receptor (Homo sapiens) (UniProt P04150). Description: GR-GFP Redistribution (AID 450;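 active means compounds whose dose series gives a full or clear partial fitted curve of increased nuclear translocation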; further: potency means the concentration at half of the fitted maximal effect). Conditions: U2OS GR-GFP nuclear translocation, laser cytometry, 2 h.
The target is the same in assay [3]. Description: GR-EFC Redistribution (AID 451; calls by dose curve; further: potency means the concentration at half of the fitted maximal effect). Conditions: CHO-K1 GR-EFC translocation, beta-gal luminescence, 2 h. The gist of the method: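 CHO-K1 cells expressing nuclear EA and GR-ED fragments of b-gal; compounds titrated up to 46 uM final, 2 h at 37 C. GR nuclear translocation read as complemented b-gal luminescence after 1 h RT detection.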
Assay [4] deals with Mitogen-activated protein kinase 10 (Mus musculus) (UniProt Q61831). The assay can be described thus: JNK3 AlphaScreen Assay (AID 530; active means well fitted curve in either direction with a large enough effect, not every such curve was filed as active;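 further: kinase came from lysate of stimulated human HepG2 cells; signal reports phosphorylation of biotinylated GST-cJun 1-79 at Ser73 with 10 µM ATP; on the % scale 0 is the no-effect control and ±100 the full control effect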). The gist of the method: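 Pre-activated (IL-1β/TNFα) JNK3 in HepG2 lysates phosphorylates biotin-GST-cJun(1-79), 10 uM ATP; anti-phospho-cJun(Ser73) AlphaScreen read at room temperature, pH 7.6 Tris buffer. Compounds pre-incubated 15 min as titrations.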
(Bead proximity is the source of the signal in Alpha formats.)

The target of assay [5] is 3',5'-cyclic-AMP phosphodiesterase 4B (Homo sapiens) (UniProt Q07343). The assay can be described thus: qHTS Assay for Inhibitors of PDE-IV (AID 607; active means well fitted activation curve with a large enough effect in the main read-out, with a control signal flat, not every such curve was filed as active; further: % of control where 0% means no effect). The gist of the method: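 The readout is membrane depolarisation from a cAMP-sensing CNG channel, detected with a potential dye at ex 535/em 590. Cells were HEK293-derived (endogenous PDE-IV) at 1000 cells/well, titrated up to 22.9 uM final.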

Assay [6] is described as follows: qHTS Assay for Lipid Storage Modulators (AID 1519; calls by dose curve). As to conditions: Drosophila S3 cells, BODIPY lipid droplet/cell ratio, laser cytometry, cells loaded with oleic acid; for activity change, negative = inhibition: at 57.5 µM (top of the series). The gist of the method:
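Cells seeded at 5,000 per well were treated with compounds over a concentration series and loaded with oleic acid (400 uM, as added). Lipid droplet fluorescence (488 nm excitation, 500-530 nm channel) was read by laser-scanning cytometry and normalized to 20 uM Triacsin C.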

The target of assay [7] is Ubiquitin carboxyl-terminal hydrolase 1 (Homo sapiens) (UniProt O94782). Description: Inhibitors of USP1/UAF1: Pilot qHTS (AID 504865).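 Further: rhodamine fluorescence freed from ubiquitin-rhodamine substrate followed over time; top concentration of the series differs between compounds; on the % scale 0 is the no-effect control and ±100 the full control effect; nearly all actives have a fitted effect of over 35% in size.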 The gist of the method:
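In 50mM HEPES pH 7.8 containing 0.5mM EDTA, 1mM TCEP, 0.1 mg/ml BSA and 0.01% Tween-20, 1nM USP1/UAF1 is exposed to compound for 15 min, then Ub-Rho (150nM final) is added and fluorescence is read over time.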
Background: qHTS replaces the single test concentration by a dilution series.

Assay [8] concerns the target DNA dC->dU-editing enzyme APOBEC-3G (Homo sapiens) (UniProt Q9HC16). The assay can be described thus: qHTS for inhibitors of Vif-A3G interactions: Validation (AID 588379). Further: 0% is about no effect. The method in brief:
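HeLa cells stably expressing Vif and A3G-eYFP, 700 cells/well, incubated overnight at 37 deg C, then exposed to compound overnight at 37 deg C. Inhibition of Vif-mediated degradation read as increased yellow fluorescence (Ex 488/Em 500-530) by laser-scanning cytometry.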

Assay [9] deals with Zika virus NS2B-NS3 protease. The assay can be described thus: Primary screen GU AMC qHTS for Zika virus inhibitors (AID 1347154).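 Further: 0% = no-inhibitor control and -100% = no-enzyme control; nearly all actives have a fitted effect of over 70% in size.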 The gist of the method: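 Unlinked Zika NS2B hydrophilic domain–NS3 protease complex at 25 nM in 10 mM Tris-HCl pH 8.0, 0.01% Tween 20, with an AMC peptide substrate. Fluorescence change (340/450 nm) over 15 min at room temperature, normalized to controls, fitted to 4-parameter Hill.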

Assay [10] in a line: Primary qHTS for small molecule stabilizers of the endoplasmic reticulum resident proteome: Secreted ER Calcium Modulated Protein (SERCaMP) assay (AID 1508630). Further: on the % scale 0 is the no-effect control and ±100 the full control effect. The method in brief: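 GLuc-SERCaMP-expressing SH-SY5Y cells, pretreated 16 h with compound, are challenged with thapsigargin to empty ER calcium stores; after 4 h, coelenterazine is added directly to the medium and luminescence is imaged.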

Assay [11] in a line: AP1 Signaling Pathway (AID 357; active means well fitted curve in either direction with a large enough effect, not every such curve was filed as active;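 further: ME-180 reporter cells stimulated with EGF at its EC50 level; on the % scale 0 is the no-effect control and ±100 the full control effect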). As to conditions: ME-180 AP-1-bla reporter, EGF-induced, beta-lactamase ratio, 5 h; at 38 µM (top of the series). The method in brief:
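A ratiometric CCF4 readout (405 nm excitation; 460 and 530 nm emission) quantified AP-1-driven beta-lactamase in ME-180 cells after 5 h with compound and EC50 EGF; AC50 values were derived for activators and inhibitors.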

The nature of assay [12]: NFAT Signaling Pathway (AID 444; active means well fitted curve in either direction with a large enough effect, not every such curve was filed as active;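 further: carbachol stimulus at about its EC50 of 1 µM final; on the % scale 0 is the no-effect control and ±100 the full control effect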). Conditions: Jurkat NFAT-bla M1, carbachol, beta-lactamase ratio, 5 h; at 38 µM (top of the series). The method in brief: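 Jurkat cells with NFAT-driven β-lactamase reporter and co-expressed M1 receptor, stimulated with carbachol (final 1 uM, ~EC50), compound titration, 5 h at 37 °C. CCF4 loaded 1 h at RT; 460/530 nm ratio gave %activity and AC50.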

Assay [13] is described as follows: Stat Signaling Pathway (AID 446; active means well fitted curve in either direction with a large enough effect, not every such curve was filed as active). Conditions: ME-180 SIE beta-lactamase reporter, IL-6 stimulated, 5 h; at 38 µM (top of the series). The method in brief: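 Screening format detects activators and inhibitors alike: ME-180 SIE-bla cells stimulated at 40 pM IL-6 for 5 hrs with compound, then dual-emission beta-lactamase read at 405 nm excitation.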
A short description of assay [14]: qHTS Assay for Identification of Small Molecule Agonists for Thrombopoietin (TPO) Signaling Pathway (AID 917). Further: on the % scale 0 is the no-effect control and ±100 the full control effect. The gist of the method:
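Luminescence from a Glycoprotein IIb promoter–driven luciferase reporter served as read-out in murine Ba/F3 cells carrying the human TPO receptor. Cells, deprived of IL-3 overnight, received compounds with 26 pM TPO and were incubated 24 hrs at 37 C.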

The target of assay [15] is Pyruvate kinase (Leishmania mexicana) (UniProt Q27686). Description: qHTS Validation Assay for Inhibitors of Leishmania Mexicana Pyruvate Kinase (AID 945).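 Further: 0% = DMSO only neutral control wells.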 The method in brief:
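Read-out: luminescence from PKLight stop/detection reagent, data normalized to DMSO. Reaction: 0.2 nM E451W LmPYK, 0.5 mM PEP, 0.1 mM ADP, pH 7.2, 1 h room temperature.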

The target of assay [16] is Pyruvate kinase PKM (Homo sapiens) (UniProt P14618). Description: qHTS Assay for Activators of Human Muscle Pyruvate Kinase (AID 954; active means well fitted curve in the direction sought with a large enough effect, not every such curve was filed as active;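 further: 0% = uninhibited enzyme and -100% = no enzyme or full thiadiazolimine inhibition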). The method in brief:
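Reaction: 0.1 nM purified PKM2 with 0.5 mM phosphoenolpyruvate and 0.1 mM ADP, room temperature, 1 h. Readout: luciferase-based ATP luminescence after stop reagent. Activators judged against a 0.3 nM enzyme column.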

The target of assay [17] is alpha-glucosidase (Oryza sativa, rice) (UniProt Q653V4). The assay can be described thus: Counterscreen for Glucocerebrosidase Inhibitors: qHTS Assay for Rice alpha-Glucosidase at pH 5.0 (AID 997).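 Further: 0% = full activity with enzyme and -100% = basal without enzyme.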 The method in brief:
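Rice alpha-glucosidase (4 nM final) with 400 uM 4-methylumbelliferyl-alpha-D-glucopyranoside in citrate buffer pH 5.0, 20 min at room temperature, stopped at pH 10; fluorescence 365/440 nm, compounds 0.7 nM–77 uM, AC50 from Hill fits.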
Background: Counterscreens check selectivity or assay interference.

Where [18] appears, read: measured here: cell count channel max response.
Setting [19] is: measured here: lipid channel max response.

Values joined by “and” are separate entries in the source; they are usually repeats but may differ in a detail not shown here. Equal entries are not always repeated. Results filed as inconclusive are left out. Active and inactive are the calls of the source. Unless noted, the call rests on the fitted dose curve; in most records, active means well fitted curve in the direction sought with a large enough effect; inconclusive means small, poorly fitted or top-dose-only effect, or another doubt; inactive means no such curve, though single readings can be large; an effect the other way counts as inactive or inconclusive. A value given as a limit tells only on which side of the number the result lay.

This note sets out measurements from PubChem BioAssay (NCATS).

Chain of Cytochrome P450 1A2 (Homo sapiens) (P05177 whole entry, looked up): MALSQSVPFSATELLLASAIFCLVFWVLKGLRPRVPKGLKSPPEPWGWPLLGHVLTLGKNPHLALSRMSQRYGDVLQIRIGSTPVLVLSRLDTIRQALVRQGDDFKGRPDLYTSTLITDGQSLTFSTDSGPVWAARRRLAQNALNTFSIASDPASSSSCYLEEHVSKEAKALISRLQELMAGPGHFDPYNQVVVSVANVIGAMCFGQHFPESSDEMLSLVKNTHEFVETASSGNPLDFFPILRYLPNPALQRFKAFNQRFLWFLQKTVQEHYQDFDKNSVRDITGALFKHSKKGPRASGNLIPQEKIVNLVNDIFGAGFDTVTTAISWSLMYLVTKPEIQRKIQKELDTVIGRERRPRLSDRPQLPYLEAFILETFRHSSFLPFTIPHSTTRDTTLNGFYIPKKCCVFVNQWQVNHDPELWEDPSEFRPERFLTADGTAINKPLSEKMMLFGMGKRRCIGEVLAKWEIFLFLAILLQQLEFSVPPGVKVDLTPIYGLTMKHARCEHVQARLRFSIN
Chain of Pyruvate kinase (Leishmania mexicana) (Q27686 2-499 E452W): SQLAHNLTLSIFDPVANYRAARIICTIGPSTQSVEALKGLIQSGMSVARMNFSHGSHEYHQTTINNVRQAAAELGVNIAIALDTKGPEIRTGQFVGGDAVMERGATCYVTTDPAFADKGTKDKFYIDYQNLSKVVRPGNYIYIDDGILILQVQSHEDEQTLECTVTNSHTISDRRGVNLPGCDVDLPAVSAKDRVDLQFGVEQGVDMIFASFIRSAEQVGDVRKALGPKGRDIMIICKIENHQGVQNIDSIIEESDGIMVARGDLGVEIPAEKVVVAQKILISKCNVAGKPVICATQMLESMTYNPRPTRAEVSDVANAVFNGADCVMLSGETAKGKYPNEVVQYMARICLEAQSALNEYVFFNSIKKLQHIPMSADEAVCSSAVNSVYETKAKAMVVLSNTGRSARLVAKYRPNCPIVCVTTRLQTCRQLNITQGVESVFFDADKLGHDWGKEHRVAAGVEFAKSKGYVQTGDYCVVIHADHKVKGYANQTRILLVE
Chain of DNA dC->dU-editing enzyme APOBEC-3G (Homo sapiens) (Q9HC16 whole entry, looked up): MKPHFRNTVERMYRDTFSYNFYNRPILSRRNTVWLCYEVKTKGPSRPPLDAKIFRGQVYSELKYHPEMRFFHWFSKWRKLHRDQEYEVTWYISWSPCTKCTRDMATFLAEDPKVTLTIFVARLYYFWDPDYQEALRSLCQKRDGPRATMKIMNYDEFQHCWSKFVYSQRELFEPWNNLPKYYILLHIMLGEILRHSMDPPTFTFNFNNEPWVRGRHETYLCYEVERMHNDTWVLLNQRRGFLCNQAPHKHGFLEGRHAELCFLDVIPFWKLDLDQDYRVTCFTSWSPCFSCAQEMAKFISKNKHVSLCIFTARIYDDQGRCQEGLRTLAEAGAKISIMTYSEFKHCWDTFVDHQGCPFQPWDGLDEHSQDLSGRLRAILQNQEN
Chain of Glucocorticoid receptor (Homo sapiens) (P04150 whole entry, looked up, the tested form may be a part): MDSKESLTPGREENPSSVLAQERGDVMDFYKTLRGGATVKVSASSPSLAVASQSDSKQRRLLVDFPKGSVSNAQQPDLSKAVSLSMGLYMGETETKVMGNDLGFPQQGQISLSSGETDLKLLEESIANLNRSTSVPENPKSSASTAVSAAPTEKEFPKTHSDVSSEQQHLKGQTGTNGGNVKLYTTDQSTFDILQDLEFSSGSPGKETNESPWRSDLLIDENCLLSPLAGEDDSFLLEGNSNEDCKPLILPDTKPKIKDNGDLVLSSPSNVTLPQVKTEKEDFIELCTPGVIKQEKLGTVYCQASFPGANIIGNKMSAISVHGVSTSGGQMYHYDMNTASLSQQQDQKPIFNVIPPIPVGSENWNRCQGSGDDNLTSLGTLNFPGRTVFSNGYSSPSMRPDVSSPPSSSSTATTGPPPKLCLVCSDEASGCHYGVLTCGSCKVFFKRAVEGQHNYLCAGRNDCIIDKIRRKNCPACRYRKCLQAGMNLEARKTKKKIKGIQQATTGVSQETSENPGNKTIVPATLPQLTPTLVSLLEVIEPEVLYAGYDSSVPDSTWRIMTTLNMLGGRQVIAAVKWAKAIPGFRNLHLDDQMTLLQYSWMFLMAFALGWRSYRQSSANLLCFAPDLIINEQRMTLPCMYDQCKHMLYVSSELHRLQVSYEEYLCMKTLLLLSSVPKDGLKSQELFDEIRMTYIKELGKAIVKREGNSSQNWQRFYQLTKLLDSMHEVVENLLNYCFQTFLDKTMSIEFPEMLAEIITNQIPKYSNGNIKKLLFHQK
Chain of Pyruvate kinase PKM (Homo sapiens) (P14618 whole entry, looked up): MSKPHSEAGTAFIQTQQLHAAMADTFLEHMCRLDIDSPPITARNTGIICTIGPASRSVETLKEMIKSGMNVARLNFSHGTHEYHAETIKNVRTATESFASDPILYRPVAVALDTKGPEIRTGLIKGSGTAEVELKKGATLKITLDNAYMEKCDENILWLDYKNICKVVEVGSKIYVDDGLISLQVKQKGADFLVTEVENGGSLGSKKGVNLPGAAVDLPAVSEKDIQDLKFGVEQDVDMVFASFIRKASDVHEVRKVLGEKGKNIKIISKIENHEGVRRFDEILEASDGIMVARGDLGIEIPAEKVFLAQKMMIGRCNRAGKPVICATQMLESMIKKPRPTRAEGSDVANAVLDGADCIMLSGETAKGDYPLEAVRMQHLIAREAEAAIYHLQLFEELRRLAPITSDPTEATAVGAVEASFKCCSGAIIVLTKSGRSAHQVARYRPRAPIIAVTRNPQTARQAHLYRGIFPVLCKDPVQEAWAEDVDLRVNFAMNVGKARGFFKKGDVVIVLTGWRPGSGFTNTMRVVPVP
Chain of 3',5'-cyclic-AMP phosphodiesterase 4B (Homo sapiens) (Q07343 whole entry, looked up): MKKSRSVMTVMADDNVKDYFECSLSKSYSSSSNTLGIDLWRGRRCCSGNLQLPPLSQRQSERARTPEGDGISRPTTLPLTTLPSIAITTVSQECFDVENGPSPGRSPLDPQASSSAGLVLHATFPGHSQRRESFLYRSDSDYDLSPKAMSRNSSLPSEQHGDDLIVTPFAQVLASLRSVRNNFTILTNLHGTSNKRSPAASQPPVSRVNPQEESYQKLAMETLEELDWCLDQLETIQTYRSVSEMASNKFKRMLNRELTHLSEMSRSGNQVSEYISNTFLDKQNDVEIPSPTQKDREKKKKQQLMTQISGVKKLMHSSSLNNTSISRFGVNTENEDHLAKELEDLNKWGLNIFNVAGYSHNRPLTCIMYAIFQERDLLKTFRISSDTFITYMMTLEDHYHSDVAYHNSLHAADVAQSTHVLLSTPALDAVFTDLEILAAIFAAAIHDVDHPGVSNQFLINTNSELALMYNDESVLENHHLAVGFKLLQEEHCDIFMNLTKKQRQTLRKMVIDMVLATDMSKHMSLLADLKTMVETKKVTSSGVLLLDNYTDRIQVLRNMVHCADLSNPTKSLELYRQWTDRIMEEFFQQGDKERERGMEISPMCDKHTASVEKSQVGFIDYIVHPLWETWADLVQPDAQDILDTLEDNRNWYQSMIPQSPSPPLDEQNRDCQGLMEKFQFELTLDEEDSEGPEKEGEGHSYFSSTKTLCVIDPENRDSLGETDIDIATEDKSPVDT
Chain of Ubiquitin carboxyl-terminal hydrolase 1 (Homo sapiens) (O94782 whole entry, looked up): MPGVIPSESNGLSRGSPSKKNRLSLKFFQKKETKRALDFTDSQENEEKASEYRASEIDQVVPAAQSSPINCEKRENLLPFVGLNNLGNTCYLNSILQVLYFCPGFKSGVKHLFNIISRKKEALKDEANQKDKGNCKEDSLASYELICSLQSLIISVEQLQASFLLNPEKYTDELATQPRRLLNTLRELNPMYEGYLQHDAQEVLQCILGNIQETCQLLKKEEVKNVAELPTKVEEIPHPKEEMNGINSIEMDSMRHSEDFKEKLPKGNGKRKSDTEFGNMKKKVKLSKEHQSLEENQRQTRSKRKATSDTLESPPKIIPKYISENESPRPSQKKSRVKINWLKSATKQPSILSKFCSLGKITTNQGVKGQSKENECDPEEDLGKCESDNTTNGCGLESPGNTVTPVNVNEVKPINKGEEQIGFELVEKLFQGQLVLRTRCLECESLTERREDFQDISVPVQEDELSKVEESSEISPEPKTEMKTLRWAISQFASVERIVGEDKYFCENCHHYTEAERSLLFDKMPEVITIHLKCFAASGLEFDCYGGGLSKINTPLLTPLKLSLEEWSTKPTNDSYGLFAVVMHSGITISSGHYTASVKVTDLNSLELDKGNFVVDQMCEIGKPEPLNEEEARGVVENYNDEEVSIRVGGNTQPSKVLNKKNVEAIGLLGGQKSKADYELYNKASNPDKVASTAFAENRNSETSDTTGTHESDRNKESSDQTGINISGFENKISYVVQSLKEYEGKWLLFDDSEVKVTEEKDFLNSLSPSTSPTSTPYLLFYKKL

Regarding `N[C@H](C(=O)O)c1nn[nH]n1`, the Potency result in assay [1], in [4], in assay [5], in assay [7], in assay [8] and in assay [9] was “inactive” throughout. For the same molecule, the Potency result in [10] was “inactive”. The Potency in assay [2] and in assay [3] was > 46 µM (inactive) in each case. Further, in assay [6], the activity change, negative = inhibition was 1.12% (inactive). Also, the max response was -0.925% in assay [6] (setting [18]) and -0.771% in [6] (setting [19]).
As to `N[C@@H]1CCN(O)C1=O`, the results for the activity change, negative = inhibition in [11], in [12] and in [6] were 18.2% (inactive), 0.992% (inactive) and 4.58% (inactive), respectively. For the same molecule, the activity, negative = inhibition in assay [13] was 21.4% (inactive). The Potency in assay [2] and in assay [3] was > 46 µM (inactive) in each case. Besides, the Potency entry in assay [4], in [5], in assay [14], in assay [15], in assay [7] and in assay [8] was “inactive” in each case. In addition, the Potency entry in assay [9] and in [10] was “inactive” in each case. The molecule was called inactive in assay [16] and in assay [17]. Further, the max response was 18.8% in [6] (setting [18]) and 25.6% in [6] (setting [19]).
For `N[C@H](C(=O)O)[C@@H]1C[C@@H]1C(=O)O`, the Potency result in [1], in assay [5], in [14], in [15], in assay [7] and in assay [8] was “inactive” throughout. For the same molecule, the Potency entry in assay [9] and in assay [10] was “inactive” in each case. The Potency in [2] and in [3] was > 46 µM (inactive) each time. Besides, the outcome in [16] and in [17] was inactive. The activity change, negative = inhibition in assay [6] is 0.571% (inactive) and -0.444% (inactive). The max response in assay [6] (setting [18]) was -21% and 5.3%; in assay [6] (setting [19]) it was -19.5% and 5.06%.
For `C[C@@H]1C[C@@H]2[C@H]3CCC4=CC(=O)C=C[C@]4(C)[C@]3(F)[C@@H](O)C[C@@]2(C)[C@@]1(O)C(=O)CO`, the activity change, negative = inhibition in [11] was -8.71% (inactive); in [12] it was 7.2% (inactive); in assay [6], -3.85% (inactive). The Potency result in assay [1], in assay [5], in assay [14], in assay [15], in assay [8] and in assay [9] was “inactive” in each case. Besides, the Potency result in assay [10] is “inactive”. For the same molecule, the activity, negative = inhibition in [13] was -19.7% (inactive). In addition, the molecule was classed as inactive in assay [16] and in [17]. For the same molecule, the max response in [6] (setting [18]) was found to be 8.23%; in [6] (setting [19]), 2.65%.
Take `N[C@@H](C(=O)O)c1ccc(P(=O)(O)O)cc1`: the figures for the Potency in [1], in assay [2] and in [3] were 20 µM (active), > 46 µM (inactive) and > 46 µM (inactive), respectively. Also, the Potency entry in assay [4], in [5], in assay [7], in assay [9] and in assay [10] was “inactive” throughout. In addition, the activity change, negative = inhibition in assay [6] was 2.44% (inactive). The values for the max response in assay [6] (setting [18]) and in [6] (setting [19]) were 3.42% and 7.2%, respectively.
Turning to `N[C@H](C(=O)O)c1ccc(C(=O)O)cc1`, the Potency entry in assay [1], in assay [4], in assay [7], in [8], in [9] and in [10] was “inactive” each time. The Potency in [2] and in [3] was > 46 µM (inactive) each time. For the same molecule, the activity change, negative = inhibition in assay [6] was -2.07% (inactive). Besides, the max response in assay [6] (setting [18]) was -4.05%; in assay [6] (setting [19]) it was -7.12%.
